In PubChem BioAssay (EPA / NIEHS):
Calls of active or inactive are those of the source. Rule for the calls: active = hit-call score of the fitted dose curve at least 0.9, where 1 is the maximum; inactive = score below 0.9.

Tests used:
[1] = APR_HepG2_MitoMembPot_72hr: Apredica 72-hour HepG2 Assay for Mitochondrial Membrane Potential (AID 2282917); conditions: imaging, actives raise or lower the signal
In short: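 HepG2 cells dosed 72 hr with compound at 0.39–200 uM in duplicate, 0.5% v/v DMSO final. Mitochondria stained with 250 nM MitoTracker Red CMXRos for 30 min before formaldehyde fixation, imaged by high-content fluorescence; bidirectional fit versus DMSO.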

[2] = APR_HepG2_MitoticArrest_72hr: Apredica 72-hour HepG2 Assay for Mitotic Arrest (AID 2282918); conditions: high-content imaging, actives raise or lower the signal
In short: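 HepG2 cells treated 72 h at 0.39–200 uM, 0.5% DMSO final; formaldehyde-fixed, stained with Hoechst 33342 and phospho-histone H3 antibody, imaged by high-content fluorescence; bidirectional fit versus DMSO.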

[3] = APR_HepG2_MicrotubuleCSK_72hr: Apredica 72-hour HepG2 Assay for Microtubule CSK Stabilty (AID 2282919); conditions: HepG2 microtubule cytoskeleton, high-content imaging, actives raise or lower the signal
In short: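 HepG2, 72 hr cmpd exposure, 0.39–200 uM (10 pts, duplicate), 0.5% DMSO. 3.7% formaldehyde fix, 0.5% Triton perm, anti-alpha-tubulin/Cy5 plus Hoechst. HCS fluorescence intensity; bidirectional fit vs DMSO baseline; taxol as positive control.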

[4] = APR_HepG2_P-H2AX_24hr: Apredica 24-hour HepG2 Assay for H2AX Phosphorylation (AID 2282920); conditions: high-content imaging, actives raise or lower the signal
In short: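 HepG2 cells dosed 24 h at 0.39–200 uM (10 points, duplicate, 0.5% DMSO final). Formaldehyde-fixed and permeabilized, then immunostained for phospho-H2A.x with Hoechst. Fluorescence quantified by high-content imaging, fitted bidirectionally versus DMSO.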

[5] = APR_HepG2_StressKinase_24hr: Apredica 24-hour HepG2 Assay for Stress Kinase (AID 2282922); conditions: HepG2 stress kinase (phospho-c-Jun) imaging, actives raise or lower the signal
In short: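 Read-out: phospho-c-Jun immunofluorescence (Cy3 secondary) quantified by high-content imaging at 20x, nuclei defined by Hoechst 33342. Human HepG2 liver cells dosed 24 hr, 0.39–200 uM, DMSO 0.5% v/v; gain or loss of signal fitted relative to DMSO.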

[6] = APR_HepG2_p53Act_72hr: Apredica 72-hour HepG2 Assay for p53 Activation (AID 2282923); conditions: high-content imaging, actives raise or lower the signal;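 note: average cellular p53 protein immunofluorescence intensity in HepG2 cells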
In short: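 Readout: p53 immunofluorescence quantified by automated high-content imaging at 20x, six fields per well, nuclei located via Hoechst. Dosing ran 72 hr over ten concentrations from 0.39 to 200 uM; bidirectional curve fitting against DMSO baseline.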

[7] = APR_HepG2_MitoMass_72hr: Apredica 72-hour HepG2 Assay for Mitochondrial Mass (AID 2282924); conditions: high-content imaging, actives raise or lower the signal;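 note: MitoTracker Red CMXRos stain intensity per cell imaged as mitochondrial mass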
In short: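 Read-out: MitoTracker Red fluorescence intensity from automated imaging (20x, six fields per well) in human HepG2 liver cells. Dosing ran 72 hr, 0.39–200 uM, 0.5% DMSO; bidirectional curve fitting versus DMSO baseline.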

[8] = APR_HepG2_NuclearSize_72hr: Apredica 72-hour HepG2 Assay for Nuclear Size (AID 2282925); conditions: high-content imaging, actives raise or lower the signal
In short: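 Read-out: nuclear diameter from Hoechst 33342 images (ArrayScan, 20x, six fields/well), via cell-cycle image analysis. HepG2 were dosed 0.39–200 uM for 72 hr in 0.5% DMSO. Bidirectional fit relative to DMSO.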

[9] = APR_HepG2_StressKinase_72hr: Apredica 72-hour HepG2 Assay for Stress Kinase (AID 2282921); conditions: HepG2 stress kinase (phospho-c-Jun) imaging, actives raise or lower the signal
In short: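 Phospho-c-Jun immunofluorescence measured by high-content imaging at 20x, six fields per well; bidirectional curve fitting against DMSO as baseline. Dosing: 0.39–200 uM, 72 h, 0.5% DMSO final.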

Measured: AC50

CC(C)c1cccc(C(C)C)c1NC(=O)NS(=O)(=O)c1cc(C(C)(C)O)co1
inactive: [1] | [2] | [3] | [4] | [5] | [6] | [7] | [8]

CCCC(=O)O
inactive: [1] | [2] | [4] | [9] | [5] | [7] | [8]

CCC(C)N(C)C(=O)c1cc2ccccc2c(-c2ccccc2Cl)n1 (stereo not given)
inactive: [9] | [6] | [8]
active: [1] 67.7 µM | [2] 65.8 µM | [4] 69.8 µM | [5] 69.2 µM | [7] 66.4 µM

CCCCC(CC)COP(=O)(OCC(CC)CCCC)OCC(CC)CCCC (stereo not given)
inactive: [1] | [5] | [7] | [8]
active: [2] 31.5 µM | [3] 51.5 µM | [4] 68 µM | [6] 42.5 µM

CC(C)(O)c1ccc(CNC(=O)c2cccnc2Oc2ccc(F)cc2)cc1
inactive: [1] | [2] | [3] | [4] | [5] | [6] | [7] | [8]

CCN(CC)CCOc1ccc(C(=C(Cl)c2ccccc2)c2ccccc2)cc1
inactive: [1] | [9] | [5] | [8]
active: [2] 11.4 µM | [4] 10.5 µM | [7] 77.9 µM

OCC(CO)n1cnc(-c2ccc(F)cc2)c1-c1ccnc(Oc2ccccc2)n1
inactive: [1] | [2] | [3] | [4] | [5] | [6] | [7]

S=c1[nH]c2ccccc2s1
inactive: [2] | [4] | [9] | [5] | [6] | [7] | [8]
active: [1] 97.3 µM

CC(=O)S[C@H](C(=O)N[C@H]1Cc2ccccc2[C@H]2CCC[C@@H](C(=O)O)N2C1=O)C(C)C
inactive: [1] | [2] | [4] | [9] | [5] | [6] | [7]

O=C(O)CC(O)(CC(=O)O)C(=O)O
inactive: [1] | [2] | [4] | [5] | [6] | [7] | [8]

OCC(O)CO
inactive: [1] | [2] | [4] | [5] | [6] | [7] | [8]

c1ccc2occc2c1
inactive: [1] | [2] | [4] | [9] | [5] | [6]
active: [7] 100 µM

CN(C)CCCN1c2ccccc2Sc2ccc(Cl)cc21
inactive: [7] | [8]
active: [1] 112 µM | [2] 26 µM | [4] 26 µM | [5] 25.2 µM | [6] 100 µM

COC(=O)CCCC(=O)OC
inactive: [1] | [2] | [3] | [4] | [5] | [6] | [7] | [8]

NC1CCCCC1
inactive: [1] | [2] | [3] | [4] | [5] | [7]

N[C@@H](Cc1c[nH]c2ccccc12)C(=O)O
inactive: [1] | [2] | [3] | [4] | [9] | [5] | [7] | [8]

Cc1c(C)c2c(c(C)c1O)CCC(C)(COc1ccc(CC3SC(=O)NC3=O)cc1)O2 (stereo not given)
active: [1] 135 µM | [2] 54.3 µM | [6] 65.2 µM | [7] 61.8 µM
inactive: [3] | [4] | [5]

CN(C)CCCN(C)CCCN(C)C
inactive: [1] | [2] | [4] | [9] | [5] | [6] | [7] | [8]

C=CCCCCCCCCCCCC
active: [4] 99 µM | [6] 93.4 µM
inactive: [1] | [2] | [5] | [7] | [8]

COc1ccc(OC(F)(F)F)cc1CN[C@H]1CCCN[C@H]1c1ccccc1
inactive: [3] | [5]
active: [1] 55.9 µM | [2] 17.7 µM | [4] 32.6 µM | [6] 24.3 µM | [7] 62.3 µM

Cc1cc(SC2=C(O)C[C@@](CCc3ccc(N)cc3)(C(C)C)OC2=O)c(C(C)(C)C)cc1CO
inactive: [1] | [2] | [4] | [9] | [5] | [6] | [7] | [8]

CC(N)=O
inactive: [1] | [2] | [4] | [9] | [5] | [7] | [8]

CCc1nc(N)nc(N)c1-c1ccc(Cl)cc1
inactive: [1] | [4] | [5] | [7] | [8]
active: [2] 110 µM | [6] 3.77 µM

CSc1ccc(Oc2ccc(S(N)(=O)=O)cc2CN(C)C)cc1C
active: [4] 92.5 µM
inactive: [1] | [2] | [3] | [5] | [7]
